Assay [1] can be described thus: compounds binding Alexa647 anti-His antibody – biochemical, small-molecule microarray, 635 nm fluorescence, artefact control for SMM control protein annotation, primary screen (AID 1128).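 Further: score merges feature fluorescence with signal-to-noise for each printed compound spot.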 The note with it: higher = more signal.
In assay [2] the test system is Human papillomavirus type 1a E7 protein (residues 1-88). As to the kind of experiment: HPV1a E7 small-molecule binders, primary screen, biochemical, small-molecule microarray, residues 1-88, 635 nm (AID 1129). The note with it: small-molecule microarray binding, fluorescence 635 nm; higher = more signal.
The target of assay [3] is Focal adhesion kinase 1 (Homo sapiens) (UniProt Q05397). As to the kind of experiment: PTK2 protein binding on printed compound slides – biochemical, small-molecule microarray, 635/667 nm fluorescence, BSA, DTT, primary screen (AID 1130).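 Further: composite of spot emission at 667 nm and signal to noise over triplicate slides.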 The note with it: 635 nm fluorescence, higher = more signal.
The subject of assay [4] is Fibrinogen (Alexa647-labelled). In words: Alexa647-fibrinogen binding to printed small molecules – biochemical, small-molecule microarray, 635/667 nm fluorescence, artefact control for SMM control-protein annotation, profiling panel (AID 1131).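 Further: z-score merges 667 nm fluorescence with per-spot signal-to-noise over triplicate slides.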 The conditions noted are these: fibrinogen-A647 binding fluorescence, higher = more signal.
In assay [5] the target is Follistatin (Homo sapiens) (UniProt P19883). As to the kind of experiment: FST protein binding to printed compounds – biochemical, small-molecule microarray, 635/667 nm fluorescence, primary screen (AID 1132). The note with it: 635 nm fluorescence, higher = more signal.
Assay [6] deals with Fibroblast growth factor 2 (Homo sapiens) (UniProt P09038). As to the kind of experiment: basic fibroblast growth factor binding to printed compounds – biochemical, small-molecule microarray, 635/667 nm fluorescence, primary screen (AID 1133). The note with it: FGF2, fluorescence 635/667, higher = more signal.
The nature of assay [7]: JC-1 mitochondrial potential readout, lung cancer cells – cell-based, A549, JC-1 fluorescence, basal, 24 h, 100 nL, profiling panel (AID 1138).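 Further: A549 lung adenocarcinoma cells under basal conditions with no added stimulus; test concentration not given here.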 The note with it: higher = more signal.
Another assay relates to Lefty1. As to the kind of experiment: Lefty1 protein binding to printed compounds – biochemical, small-molecule microarray, 635/667 nm fluorescence, primary screen (AID 1139). The conditions noted are these: fluorescence 635/667, higher = more signal.
In assay [8] the test system is wheat germ agglutinin (Triticum aestivum), Alexa647-labelled. As to the kind of experiment: Alexa647-WGA lectin binding to printed small molecules – biochemical, small-molecule microarray, 635/667 nm fluorescence, artefact control for SMM control-protein annotation, profiling panel (AID 1140).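 Further: score merges 667 nm feature emission with signal to noise over triplicate slides.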 The conditions noted are these: WGA-A647 binding, 635 nm fluorescence, higher = more signal.

Assay [9] deals with Luciferin 4-monooxygenase (Photinus pyralis) (UniProt P08659). In words: inhibition of purified Photinus pyralis luciferase – biochemical, luminescence, purified enzyme, 2006 set, primary screen (AID 1141).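 Further: cell-free assay with purified firefly luciferase at 100 ng per well in PBS; test concentration not given here.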 The note with it: purified firefly luciferase, SteadyGlo luminescence, 30 min; higher = more signal, called active from +8 up or from −8 down.
The test system of assay [10] is Wnt5a (protein binding on small-molecule microarray). In words: small molecules binding Wnt5a protein – biophysical, small-molecule microarray, 635/667 nm fluorescence, primary screen (AID 1142).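 Further: fluorescence read at 667 nm with signal to noise per printed feature.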 The note with it: 635 nm fluorescence, higher = more signal.
Assay [11] can be described thus: ATP-based viability of Huh7 replicon cells – cell-based, CellTiter-Glo luminescence, basal, 48 h, cytotoxicity control for HCV replication inhibitor project, primary screen (AID 1143).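 Further: Huh7 hepatoma cells carrying a hepatitis C replication reporter with no stimulus; test concentration not given here.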 The note with it: higher = more signal, called active from +8 up or from −8 down.
Assay [12] can be described thus: Pseudomonas biofilm growth suppression – PAO1 strain, BacTiter-Glo luminescence, LB-PBS, primary screen (AID 1144). The note with it: P. aeruginosa PAO1 biofilm, 12 h, higher = more signal.
Assay [13] can be described thus: basal CRE-LacZ reporter activity in PC12 – cell-based, unstimulated, primary screen (AID 1145). The note with it: no forskolin, luminescence, 4.5 h, higher = more signal, called active from +8 up or from −8 down.
Assay [14] is described as follows: forskolin-driven CRE-LacZ activity in PC12 – cell-based, CRE-LacZ reporter, forskolin-stimulated, primary screen (AID 1146).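 Further: PC12 cells with 6xCRE LacZ reporter stimulated by forskolin 10 µM; beta-galactosidase reporter signal reflecting CREB driven transcription.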 The note with it: luminescence, 4.5 h, higher = more signal, called active from +8 up or from −8 down.
The target of assay [15] is Streptavidin (Streptomyces avidinii) (UniProt P22629). In words: compounds binding control protein streptavidin – biophysical, small-molecule microarray, 635/667 nm fluorescence, artefact control for SMM compound annotation, primary screen (AID 1147).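 Further: signal reflects streptavidin binding to arrayed compounds as a control protein.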 The conditions noted are these: higher = more signal.
Assay [16] is described as follows: probe aInhba binding on compound microarray – biochemical, small-molecule microarray, 635/667 nm fluorescence, primary screen (AID 1148).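 Further: score merges 667nm spot fluorescence with signal-to-noise for antibody binding to printed compounds.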 The note with it: higher = more signal.
Assay [17] has as its target Torsin-1A (Homo sapiens) (UniProt O14656). As to the kind of experiment: TOR1A wild-type binding on microarray – cell lysate, small-molecule microarray, lysate, 635/667 nm, primary screen (AID 1149). The conditions noted are these: COS7 hTOR1A-WT lysate, 635 nm fluorescence, higher = more signal.
The target is the same in assay [18]. In words: torsin A mutant lysate binding on microarrays – cell lysate, small-molecule microarray, COS7 lysate, 635/667 nm fluorescence, primary screen (AID 1150).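 Further: score pools 667 nm emission and signal to noise measuring lysate protein binding.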 The note with it: COS7 hTOR1A mutant lysate, 635 nm fluorescence, higher = more signal.
Assay [19] has as its system Sonic hedgehog protein (Shh). In words: Sonic hedgehog microarray binding compounds – biochemical, small-molecule microarray, 635/667 nm fluorescence, primary screen (AID 1151).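 Further: Shh protein binding to compounds spotted on small-molecule microarray slides; score combines spot fluorescence intensity with signal-to-noise across triplicate slides.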 The conditions noted are these: 635 nm fluorescence, higher = more signal.

SMILES strings stand for the structures. Active and inactive are the calls of the source. Unless noted, how the calls were made is not given here.

Sequence of Streptavidin (Streptomyces avidinii) (P22629 whole entry, looked up): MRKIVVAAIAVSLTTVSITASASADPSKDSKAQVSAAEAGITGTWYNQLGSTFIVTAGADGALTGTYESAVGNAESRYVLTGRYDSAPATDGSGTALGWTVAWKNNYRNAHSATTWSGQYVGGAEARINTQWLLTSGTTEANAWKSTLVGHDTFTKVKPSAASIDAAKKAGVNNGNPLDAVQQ
Sequence of Luciferin 4-monooxygenase (Photinus pyralis) (P08659 whole entry, looked up): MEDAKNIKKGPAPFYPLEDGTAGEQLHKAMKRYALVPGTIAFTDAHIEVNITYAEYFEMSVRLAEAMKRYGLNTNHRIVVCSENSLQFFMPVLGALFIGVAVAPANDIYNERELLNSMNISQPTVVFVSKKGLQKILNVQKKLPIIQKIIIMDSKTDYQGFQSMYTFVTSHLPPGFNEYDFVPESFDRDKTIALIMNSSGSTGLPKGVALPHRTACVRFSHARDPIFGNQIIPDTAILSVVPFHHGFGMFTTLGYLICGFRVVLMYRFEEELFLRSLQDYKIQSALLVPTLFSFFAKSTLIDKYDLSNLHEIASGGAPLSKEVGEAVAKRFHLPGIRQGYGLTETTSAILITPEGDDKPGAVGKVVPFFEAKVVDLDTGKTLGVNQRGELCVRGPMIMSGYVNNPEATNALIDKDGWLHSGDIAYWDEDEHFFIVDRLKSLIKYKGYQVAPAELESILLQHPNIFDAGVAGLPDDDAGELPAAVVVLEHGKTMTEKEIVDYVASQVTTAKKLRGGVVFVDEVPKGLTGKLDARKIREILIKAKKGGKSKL
Sequence of Fibroblast growth factor 2 (Homo sapiens) (P09038 whole entry, looked up): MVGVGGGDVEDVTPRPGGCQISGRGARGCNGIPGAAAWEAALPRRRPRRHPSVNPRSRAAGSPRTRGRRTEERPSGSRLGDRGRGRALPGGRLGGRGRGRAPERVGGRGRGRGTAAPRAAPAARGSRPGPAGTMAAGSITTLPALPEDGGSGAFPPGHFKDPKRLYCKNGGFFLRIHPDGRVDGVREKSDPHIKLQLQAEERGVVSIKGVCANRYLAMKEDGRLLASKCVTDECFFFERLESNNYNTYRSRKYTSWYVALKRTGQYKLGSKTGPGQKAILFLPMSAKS
Sequence of Torsin-1A (Homo sapiens) (O14656 whole entry, looked up): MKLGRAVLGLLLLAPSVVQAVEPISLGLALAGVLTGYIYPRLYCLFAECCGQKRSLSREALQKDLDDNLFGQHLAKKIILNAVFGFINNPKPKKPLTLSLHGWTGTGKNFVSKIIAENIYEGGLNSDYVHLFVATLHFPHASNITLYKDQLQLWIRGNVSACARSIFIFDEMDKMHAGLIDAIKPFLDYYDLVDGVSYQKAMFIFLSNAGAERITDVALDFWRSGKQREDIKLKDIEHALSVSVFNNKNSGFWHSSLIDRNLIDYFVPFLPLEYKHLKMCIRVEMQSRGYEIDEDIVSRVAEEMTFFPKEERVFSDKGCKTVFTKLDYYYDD
Sequence of Follistatin (Homo sapiens) (P19883 whole entry, looked up): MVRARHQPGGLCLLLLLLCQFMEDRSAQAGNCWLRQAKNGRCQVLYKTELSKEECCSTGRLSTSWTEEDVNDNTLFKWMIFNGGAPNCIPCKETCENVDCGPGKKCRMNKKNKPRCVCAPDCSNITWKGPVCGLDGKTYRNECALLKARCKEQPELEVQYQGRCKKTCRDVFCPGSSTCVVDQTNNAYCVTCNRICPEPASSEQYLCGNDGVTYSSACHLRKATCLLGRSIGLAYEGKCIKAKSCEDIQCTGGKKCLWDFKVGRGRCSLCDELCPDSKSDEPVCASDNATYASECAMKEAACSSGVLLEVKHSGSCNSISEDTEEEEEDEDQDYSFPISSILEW
Sequence of Focal adhesion kinase 1 (Homo sapiens) (Q05397 whole entry, looked up): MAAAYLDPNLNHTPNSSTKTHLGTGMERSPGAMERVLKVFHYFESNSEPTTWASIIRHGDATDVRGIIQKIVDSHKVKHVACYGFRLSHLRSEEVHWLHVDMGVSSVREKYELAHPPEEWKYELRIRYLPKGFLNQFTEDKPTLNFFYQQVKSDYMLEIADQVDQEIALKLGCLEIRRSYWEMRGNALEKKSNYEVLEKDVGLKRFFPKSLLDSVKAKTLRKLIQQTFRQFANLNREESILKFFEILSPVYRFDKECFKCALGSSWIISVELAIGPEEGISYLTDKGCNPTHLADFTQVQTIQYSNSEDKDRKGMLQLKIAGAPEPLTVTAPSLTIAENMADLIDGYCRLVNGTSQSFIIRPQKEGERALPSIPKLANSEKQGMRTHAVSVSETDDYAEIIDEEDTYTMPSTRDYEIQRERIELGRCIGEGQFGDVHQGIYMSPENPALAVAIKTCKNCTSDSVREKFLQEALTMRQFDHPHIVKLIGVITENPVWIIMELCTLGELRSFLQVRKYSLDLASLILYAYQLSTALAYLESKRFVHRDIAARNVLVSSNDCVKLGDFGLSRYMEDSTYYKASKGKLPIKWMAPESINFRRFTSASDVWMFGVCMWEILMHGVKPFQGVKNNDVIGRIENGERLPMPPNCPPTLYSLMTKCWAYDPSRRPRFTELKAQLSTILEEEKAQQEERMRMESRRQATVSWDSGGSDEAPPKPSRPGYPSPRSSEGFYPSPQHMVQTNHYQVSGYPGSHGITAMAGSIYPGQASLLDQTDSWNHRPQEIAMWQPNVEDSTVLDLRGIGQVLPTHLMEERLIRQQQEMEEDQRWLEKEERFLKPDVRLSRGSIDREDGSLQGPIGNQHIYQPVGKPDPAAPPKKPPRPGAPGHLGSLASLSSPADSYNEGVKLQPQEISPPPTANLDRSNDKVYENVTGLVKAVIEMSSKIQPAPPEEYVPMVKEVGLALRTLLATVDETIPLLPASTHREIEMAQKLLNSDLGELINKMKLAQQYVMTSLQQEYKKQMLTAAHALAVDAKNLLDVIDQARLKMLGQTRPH

As to `COCCOC(=O)N1C(=O)[C@@]2(c3cc(C#CC4=CCCCC4)ccc31)[C@H](c1ccccc1OCCO)N1[C@H](c3ccccc3)[C@H](c3ccccc3)OC(=O)[C@H]1[C@@H]2C(=O)N1CCCCCCC1`, the composite z-score in assay [1] was found to be 0.778; in assay [2] it was 1.22; in [3], 0.724; in assay [4] it was 0.767; in assay [5], 1.24; in [6], 1.14. Further, the composite z-score with Lefty1 is 0.277; in [8], 0.405; in assay [10] it was 0.582; in assay [15] it was 0.342; in [16], -0.584; in the assay with Torsin-1A (Homo sapiens) [17], 0.931. The results for the composite z-score (in the assay with Torsin-1A (Homo sapiens) [18]; in [19]) were 0.156 and 0.755, respectively. Besides, the z-score is -0.433 in assay [7]; -0.22 (inactive) in [9]; -4.01 (inactive) in [11]; 0.727 (inactive) in assay [12]; -0.402 (inactive) in assay [13]; 0.207 (inactive) in [14].

For `CC(=O)c1ccc(C(O)C2C=CC3C(=O)N(c4ccccc4)C(=O)C3N2Nc2ccc(C#N)cc2)cc1` (stereo not given), the composite z-score is 0.631 in assay [1]; 1.01 in assay [2]; 1.27 in assay [3]; 0.72 in [4]; -0.111 in [5]; 0.196 in [6]. The composite z-score in the assay on Lefty1 was -0.253; in [8], 0.714; in [10], -0.14; in [15], 1.14; in assay [16] it was 0.0422; in the assay with Torsin-1A (Homo sapiens) [17], -0.167. The composite z-score with Torsin-1A (Homo sapiens) [18] is 0.261; in assay [19], -0.964. Besides, the z-score in assay [7] is 0.0866; in assay [9], -0.0334 (inactive); in [11], 0.338 (inactive); in assay [12] it was -0.864 (inactive); in [13] it was 1.19 (inactive); in assay [14], 0.574 (inactive).

With `C=CCOC(=O)[C@H]1[C@@H]2C(=O)O[C@@H](c3ccccc3)[C@@H](c3ccccc3)N2[C@@H](c2ccc(OCCOC(=O)[C@@H]3C[C@@H]4C(=O)N5CCC[C@H]5C(=O)N4[C@@H]3c3ccc(O)cc3)cc2)[C@]12C(=O)Nc1ccc(I)cc12`, the composite z-score stood at 0.796 in [1]; 0.246 in assay [2]; 0.0398 in [3]; 0.664 in assay [4]; 1.36 in assay [5]; 1.16 in [6]. In addition, the composite z-score with Lefty1 worked out at 0.698; in assay [8], 0.671; in assay [10] it was 0.269; in assay [15], 0.107; in [16], 0.177; with Torsin-1A (Homo sapiens) [17], 0.655. Also, the composite z-score was 0.504 with Torsin-1A (Homo sapiens) [18] and 1.72 in assay [19]. In addition, the z-score is -1.28 in [7]; -0.873 (inactive) in [9]; -0.648 (inactive) in [11]; -0.42 (inactive) in assay [12]; 0.423 (inactive) in assay [13]; 0.016 (inactive) in assay [14].

For `CCCC[C@@H]1C[C@H]1[C@@H](NC(=O)Cc1ccccc1)c1ccc(-c2ccccc2)cc1`, the composite z-score was 0.272 in assay [1]; 1.12 in assay [2]; 0.913 in [3]; 0.655 in assay [4]; -0.173 in [5]; -0.405 in assay [6]. The composite z-score in the assay on Lefty1 is -0.0127; in [8], 0.0864; in assay [10], -0.111; in assay [15], 0.698; in [16] it was -0.158; with Torsin-1A (Homo sapiens) [17], -0.369. The composite z-score in the assay with Torsin-1A (Homo sapiens) [18] is 0.21; in [19], -0.756. Besides, the z-score in [7] is 0.629; in assay [9], 0.624 (inactive); in assay [11] it was -1.31 (inactive); in [12] it was 1.65 (inactive); in assay [13] it was 0.39 (inactive); in assay [14], 1.19 (inactive).

On to `COC(=O)c1nc2oc1CC[C@@H](CO)NC(=O)N(C)Cc1cnnn1C[C@H](Cc1ccccc1)NC2=O`, for which the composite z-score in assay [1] is -0.0727; in assay [2], -0.405; in [3], -0.302; in assay [4], 0.779; in [5], -0.701; in assay [6], -0.403. Moreover, the composite z-score in the assay on Lefty1 was -0.281; in assay [8], 1.03; in assay [10], -0.202; in assay [15], -0.65; in [16], -0.268; with Torsin-1A (Homo sapiens) [17], -0.182. For the same compound, the values for the composite z-score (with Torsin-1A (Homo sapiens) [18]; in assay [19]) were -0.533 and 0.272, respectively. Besides, the z-score in assay [7] was 0.9; in assay [9], 0.782 (inactive); in assay [11], -0.0922 (inactive); in assay [12] it was -1.19 (inactive); in assay [13] it was 0.484 (inactive); in [14], -0.826 (inactive).

Source of the values: PubChem BioAssay.
